Measured values as given in PubChem BioAssay AID1159580 (chemical genetic matrix, 2015).
About 2,000 (36%) of roughly 5,500 compounds were called active. Another 18% or so got no clear call; they are omitted. Rule as the data show it: active = normalized growth mostly below about 0.91 (no sharp cut-off); inconclusive = no clear call, values can overlap the other calls; inactive = mostly above about 0.92. The list shows a part of the results.

Experiment: chemical genetic growth profiling, strain panel (AID 1159580);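 also: tested at 20 µM; growth read once vehicle control cultures reached saturation at 30 °C; 1 = growth at the plate median or of vehicle wells; lower values mean less growth of the strain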
Details: S. cerevisiae deletion strains, growth OD

Measured: normalized growth

CC1(C)CC(O)C2(C)CCC3(C)C(=CCC4C5(C)CCC(O)C(C)(CO)C5CCC43C)C2C1 (configuration not stated)
inactive: locus YAL021C, strain ccr4, stronger effect = lower value 1.02 | locus YAL026C, strain drs2, stronger effect = lower value 1.03 | locus YAL030W, strain snc1, stronger effect = lower value 1.02 | locus YBL061C, strain skt5, stronger effect = lower value 1.03 | locus YBR009C, strain hhf1, stronger effect = lower value 1.02 | locus YBR023C, strain chs3, stronger effect = lower value 1.03 | locus YBR171W, strain sec66, stronger effect = lower value 1.03 | locus YBR231C, strain swc5, stronger effect = lower value 1.03 | locus YBR279W, strain paf1, stronger effect = lower value 1.02 | locus YCL011C, strain gbp2, stronger effect = lower value 1.03 | locus YCL016C, strain dcc1, stronger effect = lower value 1.03 | locus YCL061C, strain MRC1, stronger effect = lower value 1.02 | locus YCL069W, strain vba3, stronger effect = lower value 1.03 | locus YCR088W, strain abp1, stronger effect = lower value 1.03 | locus YDL005C, strain med2, stronger effect = lower value 1.03 | locus YDL040C, strain nat1, stronger effect = lower value 1.03 | locus YDR001C, strain nth1, stronger effect = lower value 1.02 | locus YDR069C, strain doa4, stronger effect = lower value 1.04 | locus YDR137W, strain rgp1, stronger effect = lower value 0.956 | locus YDR159W, strain sac3, stronger effect = lower value 1.04 | locus YDR195W, strain ref2 1 | locus YDR297W, strain sur2, stronger effect = lower value 1.02 | locus YDR334W, strain swr1, stronger effect = lower value 1.03 | locus YDR335W, strain msn5, stronger effect = lower value 1.03 | locus YDR392W, strain spt3, stronger effect = lower value 1.03 | locus YEL003W, strain gim4, stronger effect = lower value 1.02 | locus YEL037C, strain rad23, stronger effect = lower value 1.02 | locus YEL061C, strain CIN8 (second series), stronger effect = lower value 1.02 | locus YER015W, strain faa2, stronger effect = lower value 1.02 | locus YER016W, strain bim1, stronger effect = lower value 1.03 | locus YER111C, strain swi4, stronger effect = lower value 1.03 | locus YER155C, strain BEM2 (second series), stronger effect = lower value 1.04 | locus YFR010W, strain ubp6, stronger effect = lower value 1.03 | locus YGL167C, strain pmr1, stronger effect = lower value 1.02 | locus YGL173C, strain kem1, stronger effect = lower value 1.03 | locus YGL227W, strain vid30, stronger effect = lower value 1.03 | locus YGL240W, strain doc1, stronger effect = lower value 1.02 | locus YGL253W, strain hxk2, stronger effect = lower value 1.03 | locus YHR013C, strain ard1, stronger effect = lower value 1.04 | locus YHR027C, strain rpn1, stronger effect = lower value 1.02 | locus YHR142W, strain chs7, stronger effect = lower value 1.03 | locus YJL092W, strain hpr5, stronger effect = lower value 1.03 | locus YJL095W, strain BCK1 (second series), stronger effect = lower value 1.04 | locus YJL115W, strain asf1, stronger effect = lower value 1.04 | locus YJL129C, strain trk1, stronger effect = lower value 1.04 | locus YJL154C, strain vps35, stronger effect = lower value 1.02 | locus YJL164C, strain tpk1, stronger effect = lower value 1.03 | locus YJL166W, strain qcr8, stronger effect = lower value 1.02 | locus YJL187C, strain SWE1, stronger effect = lower value 1.02 | locus YKL160W, strain elf1, stronger effect = lower value 1.02 | locus YKR026C, strain gcn3, stronger effect = lower value 1.04 | locus YKR091W, strain srl3, stronger effect = lower value 1.03 | locus YLL001W, strain dnm1, stronger effect = lower value 1.03 | locus YLL026W, stronger effect = lower value 1.03 | locus YLL041C, strain sdh2, stronger effect = lower value 1.03 | locus YLR027C, strain aat2, stronger effect = lower value 1.03 | locus YLR221C, strain rsa3, stronger effect = lower value 1.02 | locus YLR258W, strain gsy2, stronger effect = lower value 1.04 | locus YLR262C, strain YPT6 (second series), stronger effect = lower value 0.994 | locus YLR320W, strain mms22, stronger effect = lower value 1.04 | locus YLR342W, strain FKS1, stronger effect = lower value 1.02 | locus YLR357W, strain rsc2, stronger effect = lower value 1.02 | locus YLR370C, strain arc18, stronger effect = lower value 1.03 | locus YLR384C, strain iki3, stronger effect = lower value 1.03 | locus YML120C, strain ndi1, stronger effect = lower value 1.04 | locus YMR058W, strain fet3, stronger effect = lower value 1.02 | locus YMR125W, strain sto1, stronger effect = lower value 1.04 | locus YMR129W, stronger effect = lower value 1.02 | locus YMR205C, strain PFK2, stronger effect = lower value 1.03 | locus YMR231W, strain pep5, stronger effect = lower value 1.03 | locus YNL071W, strain lat1, stronger effect = lower value 1.02 | locus YNL209W, strain ssb2, stronger effect = lower value 1.03 | locus YNL248C, strain rpa49, stronger effect = lower value 1.02 | locus YNL322C, strain KRE1 (second series), stronger effect = lower value 1.02 | locus YNR049C, strain mso1, stronger effect = lower value 1.04 | locus YOR001W, strain rrp6, stronger effect = lower value 1.04 | locus YOR070C, strain gyp1, stronger effect = lower value 1.03 | locus YOR080W, strain dia2, stronger effect = lower value 1.03 | locus YOR083W, strain WHI5, stronger effect = lower value 1.02 | locus YOR106W, strain vam3, stronger effect = lower value 1.03 | locus YOR265W, strain rbl2, stronger effect = lower value 1.03 | locus YOR270C, strain vph1, stronger effect = lower value 1.03 | locus YOR290C, strain snf2, stronger effect = lower value 1.03 | locus YPL051W, strain arl3, stronger effect = lower value 1.02 | locus YPL078C, strain atp4, stronger effect = lower value 1.03 | locus YPL106C, strain sse1, stronger effect = lower value 1.05 | locus YPL240C, strain hsp82, stronger effect = lower value 1.03
